Here are results for 38 compounds from PubChem BioAssay (NCATS).

Records with an inconclusive call do not appear. Where a call stands in place of a potency, no number is given. Calls of active or inactive are those of the source. Calls follow the shape of the dose curve; as a rule, active = well fitted inhibition curve with a large enough effect; inconclusive = small, poorly fitted or top-dose-only effect; inactive = no such curve, though single readings can be large or run the other way.
Potency is read from the fitted curve at half-maximal effect.

The experiment in a line: NS1 protein of Zika virus - qHTS assay to identify small molecule inhibitors in human HEK 293 cells (AID 1347053). Also: nearly all actives have a fitted effect of over 55% in size. As to conditions: HEK293 ZIKV MR766 infection, NS1 TR-FRET, 24 h; series mostly up to 46.1 µM. The method in brief:
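Read-out is a two-antibody TR-FRET for ZIKV NS1, normalized between uninfected cells and infected cells. Compound added 1 h before MR766 infection at MOI 0.5; human HEK 293 cells incubated 24 h, 37 C.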
As to `Cc1cn([C@@H]2C[C@@H](O)[C@H](CO)O2)c(=O)[nH]c1=O`, the Potency entry is “inactive”.

Take `COc1ccc2nc3cc(Cl)ccc3c(Nc3cc(CN4CCCC4)c(O)c(CN4CCCC4)c3)c2n1`: the Potency result was “inactive”.

In the case of `CCCCC(C=O)NC(=O)C(CC(C)C)NC(=O)OCc1ccccc1` (stereo not drawn), the Potency result is “inactive”.

In the case of `CN(C)CCCNC(=O)c1ccc(-c2cc(O)c3ncccc3c2)cc1`, the Potency result is “inactive”.

In the case of `C[C@]12CCC3=C4CCC(=O)C=C4CC[C@@H]3[C@H]1CC[C@@]2(O)CC#N`, the Potency entry was “inactive”.

As to `O=c1[nH]nc(OCCCc2ccc(Cl)cc2)c(NCc2cccnc2)c1Br`, the Potency entry was “inactive”.

Turning to `CC(C)(C)c1nc(-c2cccc(NS(=O)(=O)c3c(F)cccc3F)c2F)c(-c2ccnc(N)n2)s1`, the Potency entry is “inactive”.

With `Cc1nn(Cc2ccccc2Cl)c(C)c1CN(C)CC(O)COc1ccc(Cl)cc1` (stereo not drawn), the Potency result was “inactive”.

With `COc1ccc2cc1Oc1ccc(cc1)C[C@H]1c3cc(c(OC)cc3CCN1C)Oc1c(OC)c(OC)cc3c1[C@H](C2)N(C)CC3`, the Potency entry was “inactive”.

As to `O=C1CN2Cc3c(ccc(Cl)c3Cl)N=C2N1`, the Potency entry was “inactive”.

`CN1CCN(c2ncc(-c3cc(Cl)cc(Cl)c3Cl)c(N)n2)CC1`: the Potency result was “inactive”.

With `CC(=O)OCC(=O)[C@@]1(O)CC[C@H]2[C@@H]3CCC4=CC(=O)C=C[C@]4(C)[C@@H]3[C@@H](O)C[C@@]21C`, the Potency result was “inactive”.

`CN(C)S(=O)(=O)c1ccc2c(c1)C(=Cc1cc3c([nH]1)CCCC3)C(=O)N2`: the Potency result was “inactive”.

Take `Cc1cc(-c2ncc(CC(=O)Nc3ccc(-c4cnccn4)cn3)cc2C)ccn1`: the Potency entry was “inactive”.

Consider `CN1CCc2c(n(Cc3ccc(C(=O)NO)cc3)c3ccccc23)C1`, for which the Potency entry is “inactive”.

Turning to `COc1cc([C@@H]2c3cc4c(cc3[C@@H](O[C@@H]3O[C@@H]5CO[C@@H](C)O[C@@H]5[C@H](O)[C@@H]3O)[C@H]3COC(=O)[C@H]23)OCO4)cc(OC)c1O`, the Potency is 1180 nM (active).

`Fc1ccc(CNc2ncnc3ccc(F)cc23)cc1`: the Potency entry is “inactive”.

Turning to `O=C(CCCN1CCN(c2ccc(F)cc2)CC1)NC1c2ccccc2CSc2ccccc21` (stereo not drawn), the Potency entry was “inactive”.

With `CCCCC(F)(F)[C@@]1(O)CC[C@H]2[C@H](CC(=O)[C@@H]2CCCCCCC(=O)O)O1`, the Potency entry was “inactive”.

Take `CC=C(C(=CC)c1ccc(O)cc1)c1ccc(O)cc1`: the Potency result was “inactive”.

Turning to `CN1CCC[C@H]1CCO[C@](C)(c1ccccc1)c1ccc(Cl)cc1`, the Potency entry is “inactive”.

`O=C(O)Cc1cccc(OCCCN(Cc2cccc(C(F)(F)F)c2Cl)CC(c2ccccc2)c2ccccc2)c1`: the Potency result was “inactive”.

For `Cc1ccc2c(c1)C(=O)[C@]1(O)CCN(c3ccccc3)C1=N2`, the Potency entry was “inactive”.

As to `C[C@@H]1CC=CC=CC=CC=C[C@@H](O[C@@H]2O[C@H](C)[C@@H](O)[C@H](N)[C@H]2O)C[C@@H]2O[C@](O)(C[C@@H](O)C[C@@H]3O[C@@H]3C=CC(=O)O1)C[C@H](O)[C@@H]2C(=O)O`, the Potency result was “inactive”.

In the case of `COc1cc2nc(-c3cc(F)ccc3O)nc(N[C@@H]3CNC[C@@H]3C(C)(C)O)c2cc1OC`, the Potency is 9350 nM (active).

As to `CN(C(Cc1ccc(OS(=O)(=O)c2cccc3cnccc23)cc1)C(=O)N1CCN(c2ccccc2)CC1)S(=O)(=O)c1cccc2cnccc12` (stereo not drawn), the Potency result was “inactive”.

Consider `CNC1[C@H](O)C(O[C@@H]2C(O)C(O[C@H]3O[C@H]([C@@H](C)NC)CC[C@H]3N)[C@@H](N)C[C@H]2N)OC[C@]1(C)O` (stereo partly drawn), for which the Potency entry is “inactive”.

`C[C@@H]1[C@H](C)CC[C@]2(C(=O)O)CC[C@]3(C)C(=CC[C@@H]4[C@@]5(C)CC[C@H](O)C(C)(C)[C@H]5CC[C@]43C)[C@@H]12`: the Potency result is “inactive”.

In the case of `Nc1ccn([C@@H]2O[C@H](CO)[C@@H](O)[C@H]2O)c(=O)n1`, the Potency entry is “inactive”.

For the compound `C[C@@]1(C(=O)Nc2ccc(F)nc2)CCCN1c1nc(Nc2cc(C3CC3)[nH]n2)c2cccn2n1`, the Potency result was “inactive”.

In the case of `Nc1ncnc2c1c(-c1cccc(OCc3ccccc3)c1)cn2C1CC(CN2CCC2)C1` (stereo not drawn), the Potency result is “inactive”.

Take `Cc1[nH]c(C=C2C(=O)Nc3ccc(S(=O)(=O)N(C)c4cccc(Cl)c4)cc32)c(C)c1C(=O)N1CCN(C)CC1`: the Potency result is “inactive”.

Turning to `O=C1NC(=O)C(c2cnc3ccccn23)=C1c1cn2c3c(cccc13)CN(C(=O)N1CCOCC1)CC2`, the Potency is 590 nM (active).

As to `C[C@@H]1[C@H](O)[C@@H](C)C=CC=CC=CC=CC=CC=CC=C[C@H](O[C@@H]2O[C@H](C)[C@H](O)[C@H](N)[C@@H]2O)C[C@@H]2O[C@](O)(C[C@@H](O)C[C@@H](O)[C@H](O)CC[C@@H](O)C[C@@H](O)CC(=O)O[C@H]1C)C[C@H](O)[C@@H]2C(=O)O`, the Potency entry was “inactive”.

With `OC(c1cc(C(F)(F)F)nc2c(C(F)(F)F)cccc12)C1CCCCN1` (stereo not drawn), the Potency was 10500 nM (active).

Take `Cc1cnc(CNC(=O)c2c(=O)c3ccc(N4CCCN(C)CC4)nc3n3c2sc2ccccc23)cn1`: the Potency entry was “inactive”.

Consider `O=[N+]([O-])c1ccc(Nc2ccccc2-c2ccccc2)c2nonc12`, for which the Potency entry is “inactive”.

Take `CCC[C@H](Nc1nc(-c2ccc(NC(=O)NCC)c(OC)c2)ncc1C)c1cccnc1`: the Potency is 9.3 nM (active).
